The nature of test [1]: APR_HepG2_CellCycleArrest_24hr: Apredica 24-hour HepG2 Assay for Cell Cycle Arrest (AID 2282905).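 Note: cell cycle arrest scored as ratio of 2N to 4N nuclear DNA content.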 Particulars: imaging, actives raise or lower the signal. In outline:
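Compounds (0.39 to 200 uM, final DMSO 0.5% v/v) are applied to HepG2 cells for 24 hours; cells are then fixed, permeabilized and nuclei labeled with Hoechst 33342. Automated imaging measures DNA content, and activity is fitted in both directions against DMSO.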

Test [2] is described as follows: APR_HepG2_NuclearSize_24hr: Apredica 24-hour HepG2 Assay for Nuclear Size (AID 2282907). The settings on record: high-content imaging, actives raise or lower the signal. In outline: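 Nuclear size is measured by fluorescence high-content imaging of Hoechst-labelled HepG2 nuclei after 24 hr of treatment (0.39–200 uM, 0.5% DMSO). Cells are fixed in 3.7% formaldehyde before staining, and DMSO serves as the baseline for bidirectional curve fitting.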

The nature of test [3]: APR_HepG2_CellLoss_24hr: Apredica 24-hour HepG2 Assay for Cell Loss (AID 2282908).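 For AC50: fit in both directions so a hit may be cell loss or gain.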 Particulars: high-content imaging. In outline: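 Nuclear count serves as the viability measure: treated cells are fixed, permeabilized and labelled with Hoechst 33342, and six images per well are analysed to identify valid nuclei. Doses span 0.39–200 uM, and activity in either direction is scored against DMSO.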

The nature of test [4]: APR_HepG2_MicrotubuleCSK_24hr: Apredica 24-hour HepG2 Assay for Microtubule CSK Stabilty (AID 2282909). Particulars: HepG2 microtubule cytoskeleton imaging, actives raise or lower the signal. The method in brief:
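Compounds were applied to HepG2 cells for 24 hours across 0.39–200 uM in duplicate, with final DMSO at 0.5% v/v. Fixed, permeabilized cells were labeled for alpha-tubulin and nuclei, and tubulin fluorescence was quantified by imaging, fitted bidirectionally against DMSO.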

Test [5] is described as follows: APR_HepG2_MitoMembPot_24hr: Apredica 24-hour HepG2 Assay for Mitochondrial Membrane Potential (AID 2282911). The settings on record: imaging, actives raise or lower the signal. The method in brief:
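Cells are dosed for 24 hr across 0.39 to 200 uM with solvent held at 0.5% DMSO. They are then stained with 250 nM MitoTracker Red CMXRos for 30 min, fixed in 3.7% formaldehyde and imaged.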

The nature of test [6]: APR_HepG2_MitoMass_24hr: Apredica 24-hour HepG2 Assay for Mitochondrial Mass (AID 2282912). Particulars: high-content imaging, actives raise or lower the signal. In outline: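 After 24 hr of treatment at 0.39 to 200 uM, HepG2 cells take up 250 nM MitoTracker Red CMXRos for 30 min and are then fixed with 3.7% formaldehyde. Per-well images are quantified, and any change in either direction is scored against solvent.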

Test [7] can be described thus: APR_HepG2_p53Act_24hr: Apredica 24-hour HepG2 Assay for p53 Activation (AID 2282913).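 Note: p53 protein immunofluorescence averaged per cell in HepG2 with Hoechst nuclei.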 Particulars: high-content imaging, actives raise or lower the signal. The method in brief: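 Human HepG2 liver cells; 24 hr cpd treatment, 0.39–200 uM, 0.5% DMSO final. Fixed in 3.7% formaldehyde, permeabilized with 0.5% Triton X-100, stained with anti-p53/Cy5 plus Hoechst 33342. Six images per well at 20x; gain or loss vs DMSO.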

Test [8] in a line: APR_HepG2_CellCycleArrest_72hr: Apredica 72-hour HepG2 Assay for Cell Cycle Arrest (AID 2282914). The settings on record: high-content imaging, actives raise or lower the signal. In outline:
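Read-out is Hoechst-stained nuclear DNA content measured by automated fluorescence imaging (20x, six images per well), fitted in both directions relative to DMSO. Human HepG2 liver cells received 0.39–200 uM compound for 72 hr at 0.5% v/v DMSO.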

Test [9] can be described thus: APR_HepG2_CellLoss_72hr: Apredica 72-hour HepG2 Assay for Cell Loss (AID 2282915). The settings on record: high-content imaging. The method in brief:
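HepG2 cells exposed 72 h to compound at 0.39–200 uM (10 concentrations, duplicate) in 0.5% DMSO. Fixed with 3.7% formaldehyde and Hoechst 33342-stained. Imaged at 20x; nuclear count gives cell number, fitted bidirectionally versus DMSO.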

Test [10] in a line: APR_HepG2_P-H2AX_72hr: Apredica 72-hour HepG2 Assay for H2AX Phosphorylation (AID 2282916).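 Note: phospho-histone H2A.x immunostain intensity per cell marking DNA damage.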 Particulars: imaging, actives raise or lower the signal. The method in brief:
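Human hepatoma HepG2 cells are dosed across ten concentrations (0.39 to 200 uM, 0.5% v/v DMSO) and incubated 72 hr. Phospho-histone H2A.x is then detected by antibody staining alongside c-Jun and Hoechst, and quantified by automated fluorescence imaging.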

A short description of test [11]: APR_HepG2_MitoticArrest_72hr: Apredica 72-hour HepG2 Assay for Mitotic Arrest (AID 2282918). Particulars: high-content imaging, actives raise or lower the signal. In outline:
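Read-out is phospho-histone H3 immunofluorescence with Hoechst nuclear segmentation, imaged at 20x. Human HepG2 liver cells received ten concentrations (0.39–200 uM, final DMSO 0.5% v/v) for 72 hr before fixation. Gain or loss of signal was fitted relative to DMSO.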

Test [12] can be described thus: APR_HepG2_MicrotubuleCSK_72hr: Apredica 72-hour HepG2 Assay for Microtubule CSK Stabilty (AID 2282919). Particulars: HepG2 microtubule cytoskeleton, high-content imaging, actives raise or lower the signal. The method in brief: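 HepG2, 72 hr cmpd exposure, 0.39–200 uM (10 pts, duplicate), 0.5% DMSO. 3.7% formaldehyde fix, 0.5% Triton perm, anti-alpha-tubulin/Cy5 plus Hoechst. HCS fluorescence intensity; bidirectional fit vs DMSO baseline; taxol as positive control.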

Test [13] in a line: APR_HepG2_P-H2AX_24hr: Apredica 24-hour HepG2 Assay for H2AX Phosphorylation (AID 2282920). The settings on record: high-content imaging, actives raise or lower the signal. In outline: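 HepG2, 24 hr, cpd 0.39–200 uM (10 conc, duplicate), DMSO 0.5% v/v final. Fix 3.7% formaldehyde, Triton X-100 permeabilize, anti-phospho-H2A.x 1:200 + Hoechst 2 ug/mL. Imaged, bidirectional fit vs DMSO.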

A short description of test [14]: APR_HepG2_StressKinase_72hr: Apredica 72-hour HepG2 Assay for Stress Kinase (AID 2282921). The settings on record: HepG2 stress kinase (phospho-c-Jun) imaging, actives raise or lower the signal. The method in brief:
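After a 72 h compound treatment spanning 0.39 to 200 uM, formaldehyde-fixed cells are labelled for phosphorylated c-Jun and nuclei, imaged by automated fluorescence microscopy, and activity is fitted in both directions relative to DMSO controls.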

Test [15] is described as follows: APR_HepG2_StressKinase_24hr: Apredica 24-hour HepG2 Assay for Stress Kinase (AID 2282922). Particulars: HepG2 stress kinase (phospho-c-Jun) imaging, actives raise or lower the signal. In outline:
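Read-out: phospho-c-Jun immunofluorescence (Cy3 secondary) quantified by high-content imaging at 20x, nuclei defined by Hoechst 33342. Human HepG2 liver cells dosed 24 hr, 0.39–200 uM, DMSO 0.5% v/v; gain or loss of signal fitted relative to DMSO.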

A short description of test [16]: APR_HepG2_p53Act_72hr: Apredica 72-hour HepG2 Assay for p53 Activation (AID 2282923).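 Note: average cellular p53 protein immunofluorescence intensity in HepG2 cells.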 Particulars: high-content imaging, actives raise or lower the signal. The method in brief:
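Imaging-based endpoint: after 72 hr compound exposure (up to 200 uM, 0.5% DMSO), fixed and permeabilized monolayers were labelled with anti-p53 antibody and imaged; signal change in either direction was fitted relative to DMSO controls.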

Test [17] can be described thus: APR_HepG2_MitoMass_72hr: Apredica 72-hour HepG2 Assay for Mitochondrial Mass (AID 2282924).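 Note: MitoTracker Red CMXRos stain intensity per cell imaged as mitochondrial mass.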 Particulars: high-content imaging, actives raise or lower the signal. The method in brief:
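Read-out: MitoTracker Red fluorescence intensity from automated imaging (20x, six fields per well) in human HepG2 liver cells. Dosing ran 72 hr, 0.39–200 uM, 0.5% DMSO; bidirectional curve fitting versus DMSO baseline.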

Test [18] is described as follows: APR_HepG2_NuclearSize_72hr: Apredica 72-hour HepG2 Assay for Nuclear Size (AID 2282925). The settings on record: high-content imaging, actives raise or lower the signal. The method in brief: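 Read-out: nuclear diameter from Hoechst 33342 images (ArrayScan, 20x, six fields/well), via cell-cycle image analysis. HepG2 were dosed 0.39–200 uM for 72 hr in 0.5% DMSO. Bidirectional fit relative to DMSO.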

Test [19] can be described thus: APR_HepG2_MitoMembPot_72hr: Apredica 72-hour HepG2 Assay for Mitochondrial Membrane Potential (AID 2282917). Particulars: imaging, actives raise or lower the signal. In outline:
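HepG2 cells dosed 72 hr with compound at 0.39–200 uM in duplicate, 0.5% v/v DMSO final. Mitochondria stained with 250 nM MitoTracker Red CMXRos for 30 min before formaldehyde fixation, imaged by high-content fluorescence; bidirectional fit versus DMSO.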

As usually defined, the AC50 is the concentration giving half of the maximal activity seen.

Activity calls are given as the source filed them. Rule for the calls: active = hit-call score of the fitted dose curve at least 0.9, where 1 is the maximum; inactive = score below 0.9.

In the case of `Clc1nc(Cl)c(Cl)c(Cl)c1Cl`, the AC50 is 40 µM (active) in [1]; 45 µM (active) in [3]; 102 µM (active) in test [6]; 38.6 µM (active) in test [7]; 20 µM (active) in test [8]; 72 µM (active) in test [9]. Further, the AC50 in test [10] is 57.5 µM (active); in test [11] it was 34.1 µM (active); in test [13], 41.2 µM (active); in test [14] it was 68.5 µM (active); in [15], 53.2 µM (active); in test [16], 25 µM (active). In addition, the AC50 in [17] is 89.9 µM (active); in test [18] it was 96.9 µM (active). The result in [2], in [4], in [5] and in test [12] was inactive.

Regarding `O=C(NS(=O)(=O)/C=C/c1ccccc1)c1ccc(F)cc1Cl`, the molecule was called inactive in [1], in test [2], in test [3], in test [4], in [5] and in test [6]. Also, the molecule was called inactive in [7], in [8], in test [10], in [19], in [12] and in test [13]. Besides, the molecule was classed as inactive in test [14], in [15], in test [16], in [17] and in [18].

Regarding `CC[C@H]1CC[C@H](NCc2cc3c(cc2OC)[C@H]2C[C@H]2C(=O)N3C)[C@H](c2ccccc2)N1`, the molecule was classed as inactive in test [1], in [2], in test [3], in test [4], in [5] and in test [6]. For the same molecule, the result in test [7], in [8], in test [10], in [11], in test [12] and in [13] was inactive. Moreover, the result in test [14], in [15], in [16] and in [17] was inactive.

Turning to `CC(C)CC(C)(O)C#CC(C)(O)CC(C)C` (stereo unspecified), the call in test [1], in test [2], in test [3], in test [4], in test [5] and in test [6] was inactive. The outcome in [7], in test [8], in [9], in [10], in test [12] and in test [13] was inactive. In addition, the molecule was classed as inactive in [14], in [15], in [16], in test [17] and in test [18].

`O=C(O)CC(O)C(=O)O` (stereo unspecified): the outcome in test [1], in test [2], in test [3], in test [4], in [5] and in test [6] was inactive. Also, the outcome in test [7], in [8], in test [9], in test [10], in [12] and in test [13] was inactive. Moreover, the molecule was classed as inactive in test [14], in test [15], in test [16], in test [17] and in test [18].

With `CCCCC(CC)COC(=O)CCCCCCCCC(=O)OCC(CC)CCCC` (stereo unspecified), the molecule was called inactive in test [1], in test [2], in [5], in test [6], in test [14] and in test [15]. Further, the result in [16] and in test [18] was inactive. Besides, the AC50 is 117 µM (active) in [3]; 128 µM (active) in test [4]; 108 µM (active) in test [7]; 170 µM (active) in [8]; 100 µM (active) in [9]; 68.2 µM (active) in test [10]. For the same molecule, the half-maximal activity concentration (AC50) is 111 µM (active) in test [11], 87.6 µM (active) in [12], 116 µM (active) in test [13] and 36.5 µM (active) in [17].

With `CCCCCCc1ccc(O)cc1O`, the AC50 in [1] is 89.8 µM (active); in test [3] it was 103 µM (active); in test [5], 46.1 µM (active); in test [6] it was 125 µM (active); in test [7] it was 104 µM (active); in test [11], 33.7 µM (active). For the same molecule, the half-maximal activity concentration (AC50) in test [13] is 101 µM (active); in test [15] it was 158 µM (active). The outcome in test [2], in test [4], in test [8], in [10], in test [19] and in test [12] was inactive. In addition, the outcome in test [14], in test [16], in [17] and in test [18] was inactive.

Consider `C[C@](N)(Cc1ccc(O)c(O)c1)C(=O)O`, for which the molecule was called inactive in test [1], in [2], in test [3], in [4], in test [5] and in test [6]. The molecule was classed as inactive in test [7], in [8], in test [10], in test [12], in test [13] and in test [14]. For the same molecule, the call in [15], in test [16] and in [17] was inactive.

The values are drawn from PubChem BioAssay (EPA / NIEHS).
